Sampled rows, rich in hits. Any-hit rate of the full collection: about 3%.
MITF TRPM1 HTS: activators of MITF-driven TRPM1 promoter reporter, primary screen, cell-based, SK-MEL-5, luciferase, single point. SK-MEL-5 TRPM1-promoter luciferase, 24 h; % of positive control, neutral wells = 0. activation, % at 12.5 µM. 300,000 compounds, 0.75% hits;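 active = mean activation of at least 80% with every replicate also reaching 80%; inconclusive = mean reaches 80% but some replicate falls short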;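 also: 0% = neutral control wells and 100% = parthenolide positive control wells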
C2C12 statin: suppressors of statin myotoxicity in C2C12 myotubes, primary screen, cell-based, single point, plate reader; C2C12 myotubes + simvastatin, ATP luminescence, 48 h; scaled: DMSO 0, geranylgeraniol control 100; rescue of ATP level, % at 7.49 µM; 330,000 compounds, 0.78% hits; AID 602340, 2012;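 active = mean ATP rescue above about 67%, or every replicate alone reaching that limit, limit read from the data, passing the limit was not always enough; inconclusive = no clear call, values can overlap the other calls; inactive = mean under the limit and some replicate under it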;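 also: myotubes were challenged with 10 µM simvastatin during compound exposure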
esBAF inh: Bmi1 luciferase reporter increase in mESCs, primary screen, esBAF inhibitor project, mouse ES cells, Bmi1 luciferase knock-in, single point; AID 602393, 2012; 350,000 compounds, 2% hits; reporter increase, % at 12.5 µM; 24 h; 100% = twice the neutral-well signal; in the data active = activation above about 40%; inconclusive = no clear call, values can overlap the other calls;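 also: 0% = median of the plate's neutral control wells and 100% = double that signal; a rise in the Bmi1 reporter signal indicates esBAF inhibition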
Wnt act: Wnt/beta-catenin pathway activators, primary screen, cell-based, plate reader, single point; Wnt/beta-catenin reporter cell assay, activator; activation, % at 9.35 µM; 300,000 compounds, 1.2% hits; AID 743398, 2014; in the data active = activation above about 30%, passing the limit was not always enough; inconclusive = no clear call, values can overlap the other calls;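 also: 0% = neutral control wells and 100% = positive control wells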
* hit, by the source's call; ? = inconclusive; · = not tested or not shown.

SMILES | MITF TRPM1 HTS | C2C12 statin | esBAF inh | Wnt act
C[C@@H]1CN([C@H](C)CO)C(=O)c2cc(NC(=O)C3CC3)ccc2O[C@@H]1CN(C)S(=O)(=O)c1cn(C)cn1 | · | -10.2 | -3.0 | ·
C(=N\Nc1nccc(-c2cccnc2)n1)/c1ccccc1 | · | · | · | 48.7*
Cc1ccc2oc(Nc3nc(C)c(C)c(C)n3)nc2c1 | · | · | · | 40.9*
CCCC#Cc1ccc2c(c1)O[C@H](CN(C)Cc1ccncc1)[C@H](C)CN([C@H](C)CO)S2(=O)=O | · | -13.6 | -0.8 | ·
Cc1ccc(NC(=O)CC2SC(=O)N(c3ccccc3)C2=O)cc1 (stereo unspecified) | -10.8 | · | · | 32.5*
Cc1ccc(C(=O)NNC(=O)C2CCN(Cc3ccc(Cl)c(Cl)c3)CC2)cc1 | -11.5 | 134.8* | 0.6 | ·
C[C@H]1CN([C@@H](C)CO)C(=O)Cc2cc(NC(=O)CCCCCC(=O)Nc3ccccc3N)ccc2O[C@H]1CN(C)CC1CCCCC1 | · | 147.3* | -27.2 | ·
COc1ccc(S(=O)(=O)Nc2ccc3c(c2)C(=O)N([C@H](C)CO)C[C@@H](C)[C@H](CN(C)C(=O)C2CCCCC2)OCCCC[C@H](C)O3)cc1 | · | · | -4.7 | ·
COc1cc(C)ccc1OCc1cc(C(=O)NC2CCOCC2)no1 | · | 6.6 | 46.9* | -2.2
O=C(C[C@@H]1C[C@H]2c3cc(NC(=O)C4CCOCC4)ccc3O[C@H]2[C@H](CO)O1)NCc1ccc(Cl)cc1 | · | -5.3 | -2.7 | ·
C[C@@H]1CN([C@@H](C)CO)C(=O)c2cc(NS(=O)(=O)c3ccccc3)ccc2O[C@@H]1CN(C)Cc1ccc2c(c1)OCO2 | · | 42.3 | -0.5 | ·
O=C(C[C@@H]1CC[C@@H]2[C@H](COC[C@H](O)CN2S(=O)(=O)c2cccc(Cl)c2)O1)NCc1ccncn1 | · | 9.1 | -7.3 | ·
CCN(CC)CCN(C(=O)c1ccc2ncsc2c1)c1nc2cc3c(cc2s1)OCO3 | 18.8 | 14.3 | 54.5* | 21.5
COc1ccc(NC(=O)N(C)C[C@@H]2OCCCC[C@H](C)Oc3ccc(NC(=O)Nc4ccc(C(F)(F)F)cc4)cc3C(=O)N([C@H](C)CO)C[C@@H]2C)cc1 | · | -16.9 | 5.9 | ·
COCC(=O)N(C)C[C@H]1Oc2ncc(C#CC3(O)CCCC3)cc2C(=O)N([C@H](C)CO)C[C@H]1C | · | 5.2 | 4.5 | ·
CC1CCc2c(sc(/N=C/c3cccnc3)c2C(N)=O)C1 (stereo unspecified) | · | · | · | 0.7
C(=N\Nc1nc(-c2ccccc2)cs1)/c1cccnc1 | 75.0 | -56.1 | 62.6* | 21.8
CCN1[C@@H]2c3ccc(-c4ccccc4F)c(=O)n3C[C@H]1[C@H](CO)[C@H]2C(=O)N1CCOCC1 | · | 9.5 | -0.8 | ·
Cc1cc(O)c(C(=O)/C=C/c2ccccc2)c(=O)o1 | -5.6 | -9.0 | 26.6 | 11.8
C[C@H](CO)N1C[C@H](C)[C@@H](CN(C)C(=O)NC2CCCCC2)OCCCC[C@H](C)Oc2ccc(NC(=O)Nc3ccc(F)cc3)cc2C1=O | · | · | 9.2 | ·
CCOC(=O)CN(C(=O)CCC(=O)Nc1cc(C)on1)C(C(=O)NC1CCCC1)c1cccnc1 (stereo unspecified) | -4.9 | · | · | ·
CC(=O)c1cc(F)ccc1OCC(=O)Nc1ccc2c(c1)OCO2 | ? | 5.3 | 7.3 | 52.8*
CC(=O)Nc1ccc(NC(=O)/C(Cl)=C/c2ccccc2)cc1 | 111.5* | -9.3 | 53.1* | -1.2
O=C(N/N=C/c1ccc([N+](=O)[O-])cc1)c1cccs1 | · | · | · | 38.2*
CNc1ccccc1C(=O)OCC(=O)c1ccc(F)cc1 | 2.3 | · | · | 3.9
SMILES | MITF TRPM1 HTS | C2C12 statin | esBAF inh | Wnt act
O=C(COC(=O)c1cc(=O)[nH]c2ccccc12)NCc1ccc(F)cc1 | -8.8 | 8.7 | -5.9 | 0.2
COc1cc(C(=O)OC2CC3CCC2(C)C3(C)C)ccc1OC(C)=O (stereo unspecified) | 27.7 | -3.2 | 48.7* | -0.2
O=C(Cn1cnc2c(nnn2-c2cccc(Cl)c2)c1=O)N1CCOCC1 | -0.2 | -1.8 | -0.9 | 56.4*
Cc1ccc2oc(C(=O)Nc3nnc(C)s3)c(C)c2c1 | 43.6 | -6.1 | 65.1* | 57.5*
CCOC(=O)c1[nH]c2ccc(F)cc2c1NC(=O)c1ccccc1C(=O)O | 27.6 | 2.0 | 54.1* | 17.9
Cc1ccc(C(=O)Nc2cccc(-c3ccc(N4CCOCC4)nn3)c2)cc1C | 75.6 | · | · | 29.2
CCOc1ccc(NC(=O)c2ccc3nccnc3c2)cc1 | 89.1* | · | · | ·
COc1ccc(C(=O)Nc2nc(-c3cccs3)cs2)cc1 | 44.6 | -81.2 | 84.3* | ·
Cc1cccc(Nc2nc(-c3ccc(O)c(O)c3)cs2)n1 | · | -15.0 | 93.2* | 7.9
Cc1nc2cc(-c3cccc(F)c3)nn2c(N2CCN(C(=O)c3ccco3)CC2)c1C | 25.0 | -6.5 | 42.8* | ·
COc1ccccc1S(=O)(=O)N[C@H]1CC[C@H](CCn2cc(C3CC3)nn2)O[C@H]1CO | · | 1.4 | 5.1 | ·
Cc1nc(Nc2nc3ccccc3o2)nc(C)c1C | 4.5 | · | · | -1.7
COc1ccccc1C(=O)Nc1ccccc1C(=O)NC1CCCCC1 | -11.3 | -41.3 | 0.8 | -3.8
COc1ccc(-c2coc3cc(OC)ccc3c2=O)cc1 | 45.7 | 7.3 | 6.9 | 1.3
CCCN(CCC)c1ncnc2c1cnn2-c1ccc(OC)cc1 | 128.3* | 0.3 | 37.2 | ·
O=C(O)CC1SC(=Nc2ccccc2)N(c2ccccc2)C1=O (stereo unspecified) | -3.8 | 115.3* | -12.9 | ·
CC(=O)n1nc(-c2ccccc2)cc1-c1ccccc1 | 52.6 | · | · | 64.2*
CC(C)(C)c1ccc(Cn2nnc3c(=O)[nH]c(C4CCCN(C(=O)Cc5cccs5)C4)nc32)cc1 (stereo unspecified) | 3.8 | 60.4 | -2.8 | -3.3
Cc1noc(C)c1NC(=O)Nc1cccc2c1O[C@H](CN(C)Cc1ccncc1)[C@H](C)CN([C@H](C)CO)C2=O | · | -19.1 | 7.9 | ·
O=C(O)c1ccc(CS(=O)(=O)Cc2ccccc2F)o1 | 21.7 | · | · | -2.1
CCCCC(=O)NC(=S)NNC(=O)CC#N | -15.8 | 9.4 | 3.0 | ·
Cc1noc(C)c1NC(=O)N(C)C[C@@H]1Oc2c(NC(=O)C3CCOCC3)cccc2C(=O)N([C@@H](C)CO)C[C@H]1C | · | -22.2 | 1.2 | ·
CC(=O)c1cc(C#N)c(Oc2ccc(Cl)cc2Cl)nc1C | -11.6 | 166.6* | 14.1 | ·
COCCNC(=O)[C@@]1(Cc2ccccc2)C=C[C@@H](C)N1C(C)=O | 16.1 | 120.9* | 13.3 | 4.4
COc1cccc(NC(=O)Nc2ccc(CC(=O)O)cc2)c1 | -5.2 | 1.6 | -4.0 | -1.5
CC(=O)N(C)C[C@@H]1Oc2cc(Br)ccc2S(=O)(=O)N([C@H](C)CO)C[C@H]1C | · | -14.5 | 0.9 | ·
O=C1/C(=C/c2ccc(O)cc2)COc2ccccc21 | 35.8 | -8.0 | 22.0 | 31.0*
Cc1ccc2c(c1)COc1c3ccc(C(=O)O)cc3nn1-2 | -68.5 | 3.0 | 1.8 | -1.3
CC(=O)Nc1ccc2nc(NC(=O)c3ccco3)sc2c1 | 19.5 | -10.7 | 9.8 | 15.9
